The source of these data is PubChem BioAssay (NCI).

Structures are written as SMILES. This is part of a sample that, as a whole, favours compounds with a hit. Of some 83,000 tested, about 20% had one in any assay.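 Single-concentration screen, 48 h exposure, 96-well plates. Endpoint: percent growth. Below 10 = active.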 Values without a mark were called inactive. Calls of active or inactive are those of the source.

Assay in all cases: NCI-60 one-dose screen, 48 h (100 = growth as untreated, 0 = no growth, -100 = all killed)
Common to all, as to conditions: 10 µM unless noted

For assay [1], the system named is DU-145 prostate.
In assay [2] the test system is K-562 leukemia.
Assay [3] has as its system MALME-3M melanoma.
For assay [4], the system named is MDA-MB-231 breast.
The subject of assay [5] is RXF 393 renal.
Assay [6] relates to SF-268 CNS.
The test system of assay [7] is SF-295 CNS.
In assay [8] the test system is SF-539 CNS.
Assay [9] concerns UACC-257 melanoma.
Assay [10] has as its system M14 melanoma.
The subject of assay [11] is HCT-15 colon.
The test system of assay [12] is HT29 colon.
Assay [13] relates to SNB-75 CNS.
In assay [14] the test system is SNB-19 CNS.
The test system of assay [15] is U251 CNS.
The test system of assay [16] is PC-3 prostate.
Assay [17] deals with SK-MEL-5 melanoma.
Assay [18] concerns UACC-62 melanoma.
The subject of assay [19] is LOX IMVI melanoma.
The test system of assay [20] is SK-MEL-28 melanoma.

`O=C(N/N=C/c1cc(Cl)ccc1O)c1ccccc1Nc1ccnc(C(F)(F)F)c1`: the growth in assay [1] is 25.8%; in [2], 89.3%; in assay [3], -18.7% (active); in assay [4], 50.4%; in assay [5], 58.3%; in [6], 18.3%. For the same compound, the growth was 28.9% in assay [7]; -4.43% (active) in assay [8]; 42.8% in assay [9]; 23.6% in assay [10]; 30.4% in assay [11]; 39.2% in assay [12]. Besides, the growth was 57.6% in assay [13]; 21% in [14]; 16.7% in assay [15]; 32.9% in assay [16]; 2.92% (active) in assay [17]; -12% (active) in assay [18]. Also, the growth in assay [19] is 13.2%; in assay [20] it was 59.1%.

As for `COc1ccc(CCN2C(=O)/C(=C/c3ccc(C4Oc5ccccc5C5CC(c6ccccc6)=NN54)cc3)SC2=S)cc1` (stereo not given), the growth was 110% in assay [1]; 100% in [2]; 102% in assay [3]; 92.3% in [4]; 107% in [5]; 99.2% in assay [6]. Moreover, the growth was 105% in assay [7]; 98.5% in assay [8]; 109% in assay [9]; 102% in assay [10]; 105% in [11]; 105% in assay [12]. The growth in assay [13] was 101%; in assay [14], 94.2%; in [15] it was 101%; in assay [16], 98%; in assay [17], 101%; in assay [18], 97.5%. Also, the growth in assay [19] was 96.6%; in [20], 117%.

Take `C/C(=N\O)c1ccc(NC(=O)CSc2nnc(-c3cc(-c4ccc(S(C)(=O)=O)cc4)nc4ccccc34)n2-c2ccccc2)cc1`: the growth was 92.6% in [1]; 73.4% in [2]; 94.4% in [3]; 76.9% in [4]; 98.7% in assay [5]; 77.4% in assay [6]. In addition, the growth in [7] is 99.4%; in assay [8], 83.4%; in [9], 99.1%; in assay [10], 93%; in [11] it was 84.7%; in assay [12] it was 102%. Besides, the growth is 57% in [13]; 87.6% in [14]; 93.5% in [15]; 68.5% in assay [16]; 74.8% in [17]; 80.6% in [18]. Besides, the growth was 76.7% in assay [19] and 102% in [20].

With `N=c1c(S(=O)(=O)c2ccccc2)cc2c(=O)n3ccccc3nc2n1CC1CCCO1` (stereo not given), the growth is 110% in assay [1]; 113% in assay [2]; 118% in [3]; 97.9% in assay [4]; 113% in assay [5]; 100% in assay [6]. The growth in [7] is 112%; in [8], 95.6%; in assay [9], 109%; in assay [10], 104%; in [11] it was 119%; in assay [12] it was 120%. Besides, the growth is 73.9% in assay [13]; 103% in [14]; 108% in assay [15]; 95.3% in [16]; 99.7% in assay [17]; 99.8% in [18]. Further, the figures for the growth in assay [19] and in assay [20] were 98.7% and 108%, respectively.

On to `Cc1ccc(C(=O)c2ccc(CC(=O)NN3C(=O)c4ccccc4C3=O)n2C)cc1`, for which the growth in assay [1] was 108%; in [2], 90.9%; in assay [3] it was 101%; in assay [4], 93.9%; in assay [5], 102%; in assay [6], 95.8%. Further, the growth was 98.6% in assay [7]; 97.3% in assay [8]; 100% in assay [9]; 104% in [10]; 103% in assay [11]; 106% in [12]. Besides, the growth in assay [13] is 62.9%; in assay [14], 96.4%; in [15], 95.8%; in assay [16] it was 98.9%; in assay [17] it was 99.8%; in assay [18], 94.2%. In addition, the growth in [19] was 94.1%; in [20], 103%.

For the compound `CCOC(=O)c1c(C)nc2c(c1N)/C(=C/c1ccc(OC)cc1)C(=O)N2Cc1ccccc1`, the growth in [1] was 60.7%; in assay [2], 46.5%; in assay [3], 64.5%; in assay [4], 57.8%; in assay [5] it was 71.4%; in [6], 62.3%. For the same compound, the growth is 68.7% in assay [7]; 87.5% in [8]; 49.6% in [9]; 71.3% in assay [10]; 41% in assay [11]; 34% in [12]. Besides, the growth in assay [13] was 73.3%; in [14], 77.7%; in [15] it was 50.7%; in [16] it was 58.4%; in assay [17] it was 61.8%; in [18] it was 48.8%. Besides, the growth in assay [19] was 55.6%; in assay [20], 78.5%.

As to `Nc1c(C(=O)Nc2cccc(Cl)c2)sc2nc3c(cc12)CCCC3`, the growth was 104% in [1]; 48.3% in assay [2]; 102% in assay [3]; 93.3% in assay [4]; 103% in assay [5]; 102% in assay [6]. In addition, the growth in [7] is 91.6%; in assay [8] it was 86.9%; in [9], 79.1%; in [10], 78.6%; in [11], 78.8%; in assay [12] it was 68.2%. The growth is 101% in assay [13]; 92.2% in assay [14]; 89.3% in assay [15]; 80.2% in assay [16]; 88.2% in assay [17]; 70.2% in [18]. Further, the growth is 93% in assay [19] and 91.1% in assay [20].

Take `Cc1ccc(S(=O)(=O)Oc2ccc3sc4cccc(NCCN(C)C)c4c(=O)c3c2)cc1`: the growth in [1] is -89.5% (active); in assay [2], -64.6% (active); in assay [3] it was -99.4% (active); in assay [4], -96.7% (active); in assay [5], -87.4% (active); in assay [6], -82.1% (active). Besides, the growth was -92.3% (active) in [7]; -95.3% (active) in assay [8]; -80.6% (active) in assay [9]; -84.9% (active) in assay [10]; -94.2% (active) in assay [11]; -60.6% (active) in [12]. Besides, the growth is -92.9% (active) in assay [13]; -60% (active) in assay [14]; -78.6% (active) in assay [15]; -86.4% (active) in assay [16]; -99% (active) in [17]; -98.2% (active) in assay [18]. For the same compound, the growth was -96.5% (active) in assay [19] and -92.4% (active) in assay [20].
